# Compounds without any hit were thinned out: in the full panel of roughly 79,000, 15% have a hit. Values without a mark were called inactive. Active and inactive are the calls of the source. Rule as the data show it: active = growth inhibition above about 70%; inactive = the rest.
# What was measured:
# [1] = NCI Yeast Anticancer Drug Screen. Data for the rad52 strain (AID 147);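 also: 0% = growth of vehicle-treated control cultures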; conditions: S. cerevisiae rad52 mutant growth inhibition, stronger effect = higher value
# Procedure, shortened: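 Here a repair-compromised yeast strain receives each compound; its growth is then quantified and normalised to vehicle-only controls.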
# [2] = NCI Yeast Anticancer Drug Screen. Data for the wt1 strain (AID 149);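 also: 0% = growth of vehicle-treated wt1 cultures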; conditions: S. cerevisiae wt1 strain (SPY 50644) growth inhibition, stronger effect = higher value
# Procedure, shortened: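 Each compound is tested on wt1 yeast and the loss of growth versus vehicle gives the inhibition value.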
# [3] = NCI Yeast Anticancer Drug Screen. Data for the rad50EPP+ strain (AID 151);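 also: 0% = growth of vehicle-treated control cultures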; conditions: S. cerevisiae rad50 mutant strain, stronger effect = higher value
# Procedure, shortened: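 Read-out is yeast growth inhibition relative to vehicle; cells used were the rad50EPP+ strain.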
# [4] = NCI Yeast Anticancer Drug Screen. Data for the mgt1 strain (AID 153); conditions: S. cerevisiae mgt1 mutant growth inhibition, stronger effect = higher value
# Procedure, shortened: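 Measured: inhibition of mgt1 yeast growth by compound, normalized to vehicle-treated cultures.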
# [5] = NCI Yeast Anticancer Drug Screen. Data for the rad50 strain (AID 155);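 also: 0% = growth of vehicle-only cultures of the same strain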; conditions: S. cerevisiae rad50 strain growth inhibition, stronger effect = higher value
# Procedure, shortened: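 Vehicle-treated cultures provide the reference for the growth inhibition reported for compound-exposed, repair-deficient yeast.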
# [6] = NCI Yeast Anticancer Drug Screen. Data for the mec2-1 strain (AID 157); conditions: S. cerevisiae mec2-1 strain, stronger effect = higher value
# Procedure, shortened: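 Using mec2-1 yeast: add compound, measure growth, express inhibition versus vehicle-treated cultures.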
# [7] = NCI Yeast Anticancer Drug Screen. Data for the rad14 strain (AID 159);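 also: 0% = growth of vehicle-treated control cultures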; conditions: S. cerevisiae rad14 strain growth inhibition, stronger effect = higher value
# Procedure, shortened: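 Inhibition of growth is reported for a repair-deficient yeast mutant following compound treatment, calculated relative to cultures that received vehicle.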
# [8] = NCI Yeast Anticancer Drug Screen. Data for the sgs1 mgt1 strain (AID 161);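 also: 0% = growth of cultures given vehicle only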; conditions: S. cerevisiae sgs1 mgt1 strain, stronger effect = higher value
# Procedure, shortened: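 Percent growth inhibition was derived by comparing compound-exposed mutant yeast with vehicle-exposed cultures. The strain carries alterations in DNA damage repair.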
# [9] = NCI Yeast Anticancer Drug Screen. Data for the CLN2oe strain (AID 163);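 also: 0% = growth of vehicle-only control cultures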; conditions: S. cerevisiae CLN2oe strain, stronger effect = higher value
# Procedure, shortened: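 Whole-cell yeast growth assay. A strain engineered for altered cell-cycle control received compound, and inhibition relative to vehicle-treated cultures was recorded.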
# [10] = NCI Yeast Anticancer Drug Screen. Data for the cln2 rad14 strain (AID 165);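 also: 0% = growth equal to vehicle treated cultures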; conditions: S. cerevisiae cln2 rad14 strain, stronger effect = higher value
# Procedure, shortened: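 Yeast strain cln2 rad14, bearing defects in cell cycle control and DNA repair, serves as the test system; values reflect growth inhibition compared with vehicle.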
# [11] = NCI Yeast Anticancer Drug Screen. Data for the bub3 strain (AID 167); conditions: S. cerevisiae bub3 mutant strain, stronger effect = higher value
# Procedure, shortened: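 Mutant yeast screening strain plus compound; vehicle-treated cultures serve as the 0% inhibition reference.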
# [12] = NCI Yeast Anticancer Drug Screen. Data for the wt2 strain (AID 169); conditions: S. cerevisiae wt2 strain growth inhibition, stronger effect = higher value
# Procedure, shortened: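 Treated yeast vs. vehicle-treated yeast: growth inhibition determined.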
# [13] = NCI Yeast Anticancer Drug Screen. Data for the mlh1 strain (AID 171);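 also: 0% = growth of vehicle-treated control cultures of the same strain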; conditions: S. cerevisiae mlh1 strain growth inhibition, stronger effect = higher value
# Procedure, shortened: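 A yeast strain with a defined genetic lesion serves as the test organism. Cultures receive compound or vehicle, and growth is measured.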
# [14] = NCI Yeast Anticancer Drug Screen. Data for the sgs1 strain (AID 173);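 also: 0% = growth of vehicle-only control cultures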; conditions: S. cerevisiae sgs1 mutant, stronger effect = higher value
# Procedure, shortened: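 A genetically defined yeast mutant is incubated with the test compound, and its growth is compared to that of the same strain given vehicle.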
# [15] = NCI Yeast Anticancer Drug Screen. Data for the mlh1 rad18 strain (AID 175); conditions: S. cerevisiae mlh1 rad18 strain growth inhibition, stronger effect = higher value
# Procedure, shortened: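 Steps: expose repair-defective yeast to compound; measure growth; express inhibition against vehicle-treated controls.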
# [16] = NCI Yeast Anticancer Drug Screen. Data for the rad18 strain (AID 177); conditions: S. cerevisiae rad18 mutant growth inhibition, stronger effect = higher value
# Procedure, shortened: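 Measured value is growth inhibition of a yeast strain bearing a DNA repair alteration, referenced to vehicle-treated cells.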
# [17] = at 5.0 µM (retest, dose inferred, filed as 0.5)
# [18] = at 50.0 µM (retest, dose inferred, filed as 5.0)
compound,measurement,setting,value
C[N+](C)(C)CC1CCCC(C[N+](C)(C)C)C1=O (stereo unspecified),growth inhibition,[1]; at 1.2 µM,0%
same,growth inhibition,[1]; at 3.7 µM,1%
same,growth inhibition,[1]; at 11.0 µM,9%
same,growth inhibition,[1]; at 33.0 µM,34%
same,growth inhibition,[1]; at 100.0 µM,96% (active)
same,growth inhibition,[2]; at 1.2 µM,-1%
same,growth inhibition,[2]; at 3.7 µM,3%
same,growth inhibition,[2]; at 11.0 µM,-1%
same,growth inhibition,[2]; at 33.0 µM,13%
same,growth inhibition,[2]; at 100.0 µM,98% (active)
same,growth inhibition,[3]; at 1.2 µM,-3%
same,growth inhibition,[3]; at 3.7 µM,3%
same,growth inhibition,[3]; at 11.0 µM,13%
same,growth inhibition,[3]; at 33.0 µM,64%
same,growth inhibition,[3]; at 100.0 µM,99% (active)
same,growth inhibition,[4]; at 1.2 µM,0%
same,growth inhibition,[4]; at 3.7 µM,2%
same,growth inhibition,[4]; at 11.0 µM,5%
same,growth inhibition,[4]; at 33.0 µM,27%
same,growth inhibition,[4]; at 100.0 µM,99% (active)
same,growth inhibition,[5]; at 1.2 µM,2%
same,growth inhibition,[5]; at 3.7 µM,-18%
same,growth inhibition,[5]; [17],1%
same,growth inhibition,[5]; at 11.0 µM,37%
same,growth inhibition,[5]; at 33.0 µM,63%
same,growth inhibition,[5]; [18],35%
same,growth inhibition,[5]; at 50.0 µM,91.8% (active)
same,growth inhibition,[5]; at 100.0 µM,99% (active)
same,growth inhibition,[6]; at 1.2 µM,1%
same,growth inhibition,[6]; at 3.7 µM,5%
same,growth inhibition,[6]; [17],6%
same,growth inhibition,[6]; at 11.0 µM,10%
same,growth inhibition,[6]; at 33.0 µM,25%
same,growth inhibition,[6]; [18],-19%
same,growth inhibition,[6]; at 50.0 µM,99.8% (active)
same,growth inhibition,[6]; at 100.0 µM,98% (active)
same,growth inhibition,[7]; at 1.2 µM,-1%
same,growth inhibition,[7]; at 3.7 µM,0%
same,growth inhibition,[7]; at 11.0 µM,8%
same,growth inhibition,[7]; at 33.0 µM,38%
same,growth inhibition,[7]; at 100.0 µM,99% (active)
same,growth inhibition,[8]; [17],3%
same,growth inhibition,[8]; [18],50%
same,growth inhibition,[8]; at 50.0 µM,68.3%
same,growth inhibition,[9]; at 1.2 µM,0%
same,growth inhibition,[9]; at 3.7 µM,1%
same,growth inhibition,[9]; at 11.0 µM,6%
same,growth inhibition,[9]; at 33.0 µM,12%
same,growth inhibition,[9]; at 100.0 µM,24%
same,growth inhibition,[10]; [17],6%
same,growth inhibition,[10]; [18],21%
same,growth inhibition,[10]; at 50.0 µM,25.5%
same,growth inhibition,[11]; at 1.2 µM,-1%
same,growth inhibition,[11]; at 3.7 µM,4%
same,growth inhibition,[11]; [17],-45%
same,growth inhibition,[11]; at 11.0 µM,4%
same,growth inhibition,[11]; at 33.0 µM,44%
same,growth inhibition,[11]; [18],41%
same,growth inhibition,[11]; at 50.0 µM,89.2% (active)
same,growth inhibition,[11]; at 100.0 µM,99% (active)
same,growth inhibition,[12]; at 1.2 µM,-3%
same,growth inhibition,[12]; at 3.7 µM,7%
same,growth inhibition,[12]; at 11.0 µM,2%
same,growth inhibition,[12]; at 33.0 µM,5%
same,growth inhibition,[12]; at 100.0 µM,94% (active)
same,growth inhibition,[13]; at 1.2 µM,0%
same,growth inhibition,[13]; at 3.7 µM,3%
same,growth inhibition,[13]; at 11.0 µM,7%
same,growth inhibition,[13]; at 33.0 µM,26%
same,growth inhibition,[13]; at 100.0 µM,99% (active)
same,growth inhibition,[14]; at 1.2 µM,-1%
same,growth inhibition,[14]; at 3.7 µM,3%
same,growth inhibition,[14]; at 11.0 µM,15%
same,growth inhibition,[14]; at 33.0 µM,64%
same,growth inhibition,[14]; at 100.0 µM,99% (active)
same,growth inhibition,[15]; [17],8%
same,growth inhibition,[15]; [18],62%
same,growth inhibition,[15]; at 50.0 µM,97.2% (active)
same,growth inhibition,[16]; at 1.2 µM,1%
same,growth inhibition,[16]; at 3.7 µM,13%
same,growth inhibition,[16]; at 11.0 µM,44%
same,growth inhibition,[16]; at 33.0 µM,93% (active)
same,growth inhibition,[16]; at 100.0 µM,98% (active)
O=[N+]([O-])O.[NH-]C1CCCCC1[NH-].[NH-]C1CCCCC1[NH-].[NH-]C1CCCCC1[NH-].[OH-].[OH-].[OH-].[Pt+4].[Pt+4].[Pt+4] (stereo unspecified),growth inhibition,[1]; at 1.2 µM,-29%
same,growth inhibition,[1]; at 3.7 µM,-36%
same,growth inhibition,[1]; at 11.0 µM,-51%
same,growth inhibition,[1]; at 33.0 µM,-26%
same,growth inhibition,[1]; at 100.0 µM,-25%
same,growth inhibition,[2]; at 1.2 µM,-15%
same,growth inhibition,[2]; at 3.7 µM,-12%
same,growth inhibition,[2]; at 11.0 µM,-14%
same,growth inhibition,[2]; at 33.0 µM,-14%
same,growth inhibition,[2]; at 100.0 µM,-3%
same,growth inhibition,[3]; at 1.2 µM,-28%
same,growth inhibition,[3]; at 3.7 µM,-26%
same,growth inhibition,[3]; at 11.0 µM,-19%
same,growth inhibition,[3]; at 33.0 µM,-28%
same,growth inhibition,[3]; at 100.0 µM,-31%
same,growth inhibition,[4]; at 1.2 µM,-14%
same,growth inhibition,[4]; at 3.7 µM,-15%
same,growth inhibition,[4]; at 11.0 µM,-19%
same,growth inhibition,[4]; at 33.0 µM,-12%
same,growth inhibition,[4]; at 100.0 µM,-7%
same,growth inhibition,[5]; at 1.2 µM,-6%
same,growth inhibition,[5]; at 3.7 µM,-14%
same,growth inhibition,[5]; [17],17%
same,growth inhibition,[5]; at 11.0 µM,-14%
same,growth inhibition,[5]; at 33.0 µM,-2%
same,growth inhibition,[5]; [18],20%
same,growth inhibition,[5]; at 50.0 µM,50.8%
same,growth inhibition,[5]; at 100.0 µM,-11%
same,growth inhibition,[6]; at 1.2 µM,12%
same,growth inhibition,[6]; at 3.7 µM,-6%
same,growth inhibition,[6]; [17],16%
same,growth inhibition,[6]; at 11.0 µM,0%
same,growth inhibition,[6]; at 33.0 µM,4%
same,growth inhibition,[6]; [18],14%
same,growth inhibition,[6]; at 50.0 µM,-15.5%
same,growth inhibition,[6]; at 100.0 µM,63%
same,growth inhibition,[7]; at 1.2 µM,-5%
same,growth inhibition,[7]; at 3.7 µM,-16%
same,growth inhibition,[7]; at 11.0 µM,-33%
same,growth inhibition,[7]; at 33.0 µM,-5%
same,growth inhibition,[7]; at 100.0 µM,-10%
same,growth inhibition,[8]; [17],27%
same,growth inhibition,[8]; [18],45%
same,growth inhibition,[8]; at 50.0 µM,-22.4%
same,growth inhibition,[9]; at 1.2 µM,-8%
same,growth inhibition,[9]; at 3.7 µM,-17%
same,growth inhibition,[9]; at 11.0 µM,-17%
same,growth inhibition,[9]; at 33.0 µM,-23%
same,growth inhibition,[9]; at 100.0 µM,-13%
same,growth inhibition,[10]; [17],12%
same,growth inhibition,[10]; [18],21%
same,growth inhibition,[10]; at 50.0 µM,-7.35%
same,growth inhibition,[11]; at 1.2 µM,-4%
same,growth inhibition,[11]; at 3.7 µM,-9%
same,growth inhibition,[11]; [17],20%
same,growth inhibition,[11]; at 11.0 µM,-14%
same,growth inhibition,[11]; at 33.0 µM,-14%
same,growth inhibition,[11]; [18],25%
same,growth inhibition,[11]; at 50.0 µM,-32%
same,growth inhibition,[11]; at 100.0 µM,-9%
same,growth inhibition,[12]; at 1.2 µM,-46%
same,growth inhibition,[12]; at 3.7 µM,-58%
same,growth inhibition,[12]; at 11.0 µM,-55%
same,growth inhibition,[12]; at 33.0 µM,-51%
same,growth inhibition,[12]; at 100.0 µM,-36%
same,growth inhibition,[13]; at 1.2 µM,2%
same,growth inhibition,[13]; at 3.7 µM,-10%
same,growth inhibition,[13]; at 11.0 µM,-6%
same,growth inhibition,[13]; at 33.0 µM,-13%
same,growth inhibition,[13]; at 100.0 µM,12%
same,growth inhibition,[14]; at 1.2 µM,-22%
same,growth inhibition,[14]; at 3.7 µM,-30%
same,growth inhibition,[14]; at 11.0 µM,-19%
same,growth inhibition,[14]; at 33.0 µM,6%
same,growth inhibition,[14]; at 100.0 µM,8%
same,growth inhibition,[15]; [17],40%
same,growth inhibition,[15]; [18],71% (active)
same,growth inhibition,[15]; at 50.0 µM,28.6%
same,growth inhibition,[16]; at 1.2 µM,-21%
same,growth inhibition,[16]; at 3.7 µM,2%
same,growth inhibition,[16]; at 11.0 µM,18%
same,growth inhibition,[16]; at 33.0 µM,54%
same,growth inhibition,[16]; at 100.0 µM,82% (active)

# — PubChem BioAssay (NCI)
